“And” between values parts separate entries of the source, which are not always exact repeats. Equal entries are not always repeated. Inconclusive results are not listed. The source made the active and inactive calls.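 The calls were made as follows, unless noted: active = mean z-score across replicates of 1.96 or higher in either the MELAS or the Rieske mutant cell line; inactive = the rest.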
How the values were obtained:
[1] = SU-DIPG-VI glioma cell viability, MIPE4.0 library, CellTiter-Glo luminescence, qHTS (AID 1347066; cut-off not given, nearly all actives have AC50 up to about 30 µM;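 also: cells exposed to compound for 48 hours before readout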); conditions: CellTiter-Glo ATP luminescence
[2] = SU-DIPG-XXV glioma cell viability, MIPE5.0 library, qHTS (AID 1347068; cut-off not given, nearly all actives have IC50 up to about 30 µM)
[3] = phospholipid biosynthesis inhibitors in animal cells, primary screen, cell-based, LOPAC library, screen 4 (AID 1347384; call rule not given here); conditions: phospholipid biosynthesis inhibition screen, at 10 µM
[4] = survival rescue of mitochondrial mutant cells in low glucose, primary screen, MELAS cybrids, Rieske KO mouse fibroblasts, CellTiter-Glo (AID 1508586);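 also: z relative to plate mean and SD of compound and empty wells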
[5] = biological target: NAD(+) hydrolase SARM1 (Homo sapiens) (UniProt Q6SZW1); experiment: SARM1 TIR NADase inhibitors, cell lysate, NAD-Glo luminescence (AID 1508614;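 active = compound whose remaining NAD level is above about 45 nM, limit read from the data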;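 also: higher remaining NAD means stronger inhibition of SARM1 NADase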); conditions: SAM-TIR HEK293T lysate NADase, at 1 µM, stronger effect = higher value
Chain of NAD(+) hydrolase SARM1 (Homo sapiens) (Q6SZW1 whole entry, looked up, the tested form may be a part): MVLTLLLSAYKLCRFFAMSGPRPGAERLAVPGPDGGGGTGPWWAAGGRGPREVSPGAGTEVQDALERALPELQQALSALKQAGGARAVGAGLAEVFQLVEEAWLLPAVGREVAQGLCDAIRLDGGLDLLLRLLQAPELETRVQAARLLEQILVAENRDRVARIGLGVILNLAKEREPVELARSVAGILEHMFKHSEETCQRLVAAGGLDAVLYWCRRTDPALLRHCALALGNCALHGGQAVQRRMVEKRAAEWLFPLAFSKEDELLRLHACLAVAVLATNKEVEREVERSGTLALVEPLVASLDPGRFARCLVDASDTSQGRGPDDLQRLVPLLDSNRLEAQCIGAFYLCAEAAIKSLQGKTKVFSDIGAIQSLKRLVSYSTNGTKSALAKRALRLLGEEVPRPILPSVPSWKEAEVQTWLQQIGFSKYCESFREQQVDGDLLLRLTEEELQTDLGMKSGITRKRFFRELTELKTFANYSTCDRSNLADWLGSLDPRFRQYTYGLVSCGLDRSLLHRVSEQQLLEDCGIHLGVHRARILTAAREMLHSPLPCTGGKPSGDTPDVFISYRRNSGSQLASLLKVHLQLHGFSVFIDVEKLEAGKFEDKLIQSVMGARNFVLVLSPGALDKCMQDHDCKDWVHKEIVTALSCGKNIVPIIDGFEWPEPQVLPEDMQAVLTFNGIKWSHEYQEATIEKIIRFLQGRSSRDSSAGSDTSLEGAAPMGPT

[6] = biological target: Mitogen-activated protein kinase 7 (Homo sapiens) (UniProt Q13164); experiment: ERK5 transactivation activators in reporter cells, primary screen, cell-based, HTS (AID 1508626;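 active = luciferase signal above three times the same-plate solvent-only control wells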;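 also: luciferase driven by Gal4-ERK5 fusion binding five Gal4 sites before minimal TATA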); conditions: HeLa Gal4-ERK5 transactivation, 18 h, at 5 µM, stronger effect = higher value
Chain of Mitogen-activated protein kinase 7 (Homo sapiens) (Q13164 whole entry, looked up, the tested form may be a part): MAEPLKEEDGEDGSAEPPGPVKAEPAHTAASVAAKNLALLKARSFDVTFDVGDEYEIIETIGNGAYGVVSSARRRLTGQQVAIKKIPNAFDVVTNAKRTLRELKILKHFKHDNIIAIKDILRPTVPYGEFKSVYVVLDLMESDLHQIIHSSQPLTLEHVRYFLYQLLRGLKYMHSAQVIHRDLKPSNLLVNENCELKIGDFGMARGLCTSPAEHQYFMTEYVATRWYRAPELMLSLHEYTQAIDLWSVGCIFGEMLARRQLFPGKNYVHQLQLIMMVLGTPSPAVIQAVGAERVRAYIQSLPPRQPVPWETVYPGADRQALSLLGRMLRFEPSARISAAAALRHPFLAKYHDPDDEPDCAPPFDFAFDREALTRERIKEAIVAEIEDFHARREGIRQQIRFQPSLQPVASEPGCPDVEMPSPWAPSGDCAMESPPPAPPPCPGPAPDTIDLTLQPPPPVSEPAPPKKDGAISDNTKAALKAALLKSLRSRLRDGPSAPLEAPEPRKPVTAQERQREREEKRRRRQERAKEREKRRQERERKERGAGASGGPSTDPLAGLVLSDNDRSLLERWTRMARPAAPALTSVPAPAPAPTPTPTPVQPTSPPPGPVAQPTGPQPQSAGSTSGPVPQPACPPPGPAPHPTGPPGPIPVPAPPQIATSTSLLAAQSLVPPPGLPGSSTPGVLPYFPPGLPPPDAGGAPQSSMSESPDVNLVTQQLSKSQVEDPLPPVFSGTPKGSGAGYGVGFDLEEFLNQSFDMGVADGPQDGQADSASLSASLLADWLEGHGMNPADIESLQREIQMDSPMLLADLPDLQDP

[7] = viability rescue of complex I mutant cybrids, primary screen, cell-based, galactose medium, ATP luminescence (AID 1645843;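 active = z-score of at least 1.8 in each of two replicates, scored against plate mean and spread of sample wells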;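 also: positive z means more ATP and so rescue of galactose-driven cybrid death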); conditions: complex I mutant cybrid cells, 72 h, stronger effect = higher value
[8] = LFS_MB_P medulloblastoma growth inhibition, cell-based, chromothripsis tumors, cisplatin or BGB combos (AID 1671449; in the data active = inhibition above about 80%;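 also: cells exposed for 96 hours; 0% = vehicle DMSO and 100% = killing by high DMSO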); conditions: LFS_MB_P medulloblastoma cells
[9] = HDN33 neuroblastoma growth inhibition, cell-based, chromothripsis tumors, cisplatin or BGB combos (AID 1671450; in the data active = inhibition above about 80%;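 also: cells exposed to compound for four days; 0% = vehicle DMSO and 100% = cell killing by high DMSO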); conditions: HDN33 neuroblastoma cells, stronger effect = higher value
[10] = ICB984 medulloblastoma cell growth inhibition, synergistic combos for chromothripsis tumors, cisplatin or BGB combos (AID 1671451; call rule not given here;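 also: cells exposed for 96 hours before readout; 0% = vehicle DMSO and 100% = killing by high DMSO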); conditions: ICB984 medulloblastoma cells, drug combinations, stronger effect = higher value
[11] = LFS_MB_1R medulloblastoma cell growth inhibition, synergistic combos for chromothripsis tumors, cisplatin or BGB combos (AID 1671452; in the data active = inhibition above about 80%;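 also: cells exposed for 96 hours before readout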); conditions: LFS_MB_1R medulloblastoma cells, stronger effect = higher value
[12] = HTB85 osteosarcoma cell growth inhibition, synergistic combos for chromothripsis tumors, BGB or cisplatin IC20 combos (AID 1671453; in the data active = inhibition above about 80%;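 also: cells exposed for 96 hours before readout; 0% = vehicle DMSO and 100% = high DMSO killing control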); conditions: HTB85 osteosarcoma cells, drug combinations, stronger effect = higher value
[13] = CRL2098 osteosarcoma cell growth inhibition, synergistic combos for chromothripsis tumors, BGB or cisplatin IC20 combos (AID 1671454; in the data active = inhibition above about 80%;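 also: cells exposed for 96 h before readout; 0% = vehicle DMSO and 100% = killing by high DMSO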); conditions: CRL2098 osteosarcoma cells, drug combinations, stronger effect = higher value
[14] = HD-MB03 medulloblastoma cell growth inhibition, synergistic combos for chromothripsis tumors, BGB or cisplatin IC20 combos (AID 1671455; in the data active = inhibition above about 83%;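 also: 0% = vehicle DMSO and 100% = high DMSO as cytotoxic control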); conditions: HD-MB03 medulloblastoma cells, stronger effect = higher value
[15] = sensitizers of A549 cells to miR-34 induction, primary screen, imaging, A549 dox-inducible miR-34, nuclei and caspase counts (AID 1347080;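 active = compounds whose cell count with miR-34 switched on is under 0.7 times the count with it off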); conditions: A549 miR-34 inducible, Hoechst nuclei count, 48 h
[16] = MELAS cybrid survival, CellTiter-Glo 48 h, stronger effect = higher value
[17] = Rieske KO mouse fibroblast survival, CellTiter-Glo 72 h
[18] = measured here: combination with BGB IC40, at 0.05 µM
[19] = stronger effect = lower value, cell number ratio, induced over uninduced
[20] = measured here: relative caspase fold change +Dox/-Dox
[21] = measured here: total cells with miR-34 induction, stronger effect = lower value
[22] = measured here: total cells without miR-34 induction

Cc1oncc1C(=O)Nc1ccc(C(F)(F)F)cc1
outcome [1]: inactive | outcome [2]: inactive | outcome [3]: inactive | z-score [4, 16]: -0.557 (inactive) and -0.339 (inactive) and -0.166 (inactive) | z-score [4, 17]: 0.617 and 0.893 and 0.301 | remaining NAD [5]: 10 nM (inactive) | luciferase signal [6]: 120 AU (inactive) | z-score [7]: 1.22 (inactive) and 1.26 (inactive) and 0.055 (inactive) | inhibition ([8]; at 0.5 µM, stronger effect = higher value): -30.3% (inactive) | inhibition ([8]; measured here: combination with BGB IC20, at 0.005 µM): -32.3% | inhibition ([8]; measured here: combination with BGB IC40, at 0.005 µM): -17.1% | inhibition [8, 18]: -23.8% | inhibition ([8]; measured here: combination with cisplatin, at 0.5 µM, stronger effect = higher value): -32.5% | inhibition ([8]; measured here: combination with cisplatin, at 5 µM, stronger effect = higher value): 34.4% | inhibition ([9]; BGB combo, at 5 µM): 22.1% | inhibition ([9]; at 0.5 µM): -14.7% (inactive) | inhibition ([9]; cisplatin combo, at 5 µM): 36.7% | inhibition ([9]; measured here: with BGB IC20 combination, at 0.5 µM): 2.4% | inhibition ([9]; measured here: with cisplatin IC20 combination, at 0.5 µM): -16.7% | inhibition ([9]; single agent, at 5 µM): 48% | inhibition ([10]; BGB IC20 combo, at 0.005 µM): 16.5% | inhibition ([10]; BGB IC40 combo, at 0.005 µM): -7.12% | inhibition ([10]; BGB IC40 combo, at 0.05 µM): 33.8% | inhibition ([10]; at 0.5 µM): -22.9% (inactive) | inhibition ([10]; cisplatin combo, at 0.05 µM): 31.4% | inhibition ([10]; cisplatin combo, at 0.5 µM): -18.9% | inhibition ([10]; cisplatin combo, at 5 µM): -28.5% | inhibition ([10]; measured here: 5 uM single agent, at 5 µM): 9.62% | inhibition ([11]; at 0.5 µM): -18.1% (inactive) | inhibition [11, 18]: -48.9% | inhibition ([11]; measured here: combination with cisplatin, at 0.5 µM): -43.1% | inhibition ([11]; measured here: combination with cisplatin, at 5 µM): -31% | inhibition ([12]; at 0.5 µM): -9.93% (inactive) | inhibition ([12]; measured here: with BGB IC20, at 0.5 µM): -10.4% | inhibition ([12]; measured here: with BGB IC20, at 5 µM): 14.1% | inhibition ([12]; measured here: with cisplatin IC20, at 0.5 µM): -18.2% | inhibition ([12]; measured here: with cisplatin IC20, at 5 µM): 0.987% | inhibition ([12]; single agent, at 5 µM): 24.3% | inhibition ([13]; at 0.5 µM): -47.6% (inactive) | inhibition ([13]; measured here: combination with BGB at IC20, at 0.5 µM): -10.4% | inhibition ([13]; measured here: combination with cisplatin at IC20, at 0.5 µM): -126% | inhibition ([14]; at 0.5 µM): 1.82% (inactive) | inhibition ([14]; measured here: combo with BGB at IC20, at 0.5 µM): -13.1% | inhibition ([14]; measured here: combo with cisplatin at IC20, at 0.5 µM): 15.3%

CN(C)CCC=C1c2ccccc2C=Cc2ccccc21
outcome [1]: inactive | outcome [2]: inactive | outcome [3]: inactive | z-score [4, 16]: -1.05 (inactive) and 0.34 (inactive) | z-score [4, 17]: -0.783 and 0.18 | remaining NAD [5]: 10 nM (inactive) | luciferase signal [6]: 52 AU (inactive) | z-score [7]: -1.16 (inactive)

O=C(N[C@H](CO)[C@H](O)c1ccc([N+](=O)[O-])cc1)C(Cl)Cl
outcome [1]: inactive | fold change [15, 19]: 0.94 (inactive) and 0.855 (inactive) | fold change [15, 20]: 1.13 and 1.29 | cell count [15, 21]: 8280 and 6420 | cell count [15, 22]: 8810 and 7510 | z-score [4, 16]: -0.509 (inactive) and 0.536 | z-score [4, 17]: -3.37 and 2.44 | remaining NAD [5]: 10 nM (inactive) | luciferase signal [6]: 88 AU (inactive) | z-score [7]: -0.74 (inactive)

CS(=O)(=O)c1ccc([C@@H](O)[C@@H](CO)NC(=O)C(Cl)Cl)cc1
outcome [1]: inactive | fold change [15, 19]: 0.9 (inactive) and 0.984 (inactive) | fold change [15, 20]: 1.05 and 2.01 | cell count [15, 21]: 7540 and 11000 | cell count [15, 22]: 8380 and 11100 | z-score [4, 16]: 0.78 (inactive) | z-score [4, 17]: -3.27 | remaining NAD [5]: 23 nM (inactive) | luciferase signal [6]: 44 AU (inactive)

From PubChem BioAssay
